Like-named read-outs stand apart in the source and are kept apart here.
Legend:
[1] = tested on: AAK1; details: read-out: apparent Kd, n = 1
[2] = tested on: AURKA; details: read-out: apparent Kd, n = 1
[3] = compound concentrations:100 nM and 1000 nM (sheet 'Lestaurtinib' of Supplementary Table 1),run:Lestaurtinib_02339_R2,Plate:MR001
[4] = compound concentrations:100 nM and 1000 nM (sheet 'Lestaurtinib' of Supplementary Table 1),run:Lestaurtinib_02339_R3,Plate:MR001
[5] = compound concentrations:100 nM and 1000 nM (sheet 'Lestaurtinib' of Supplementary Table 1),run:Lestaurtinib_02367_R1,Plate:MR003
[6] = compound concentrations:100 nM and 1000 nM (sheet 'Lestaurtinib' of Supplementary Table 1),run:Lestaurtinib_02367_R2,Plate:MR003
[7] = compound concentrations:100 nM and 1000 nM (sheet 'Lestaurtinib' of Supplementary Table 1),run:Lestaurtinib_02367_R3,Plate:MR003
[8] = compound concentrations:100 nM and 1000 nM (sheet 'Lestaurtinib' of Supplementary Table 1),run:Lestaurtinib_02381_R3,Plate:MR004
[9] = compound concentrations:100 nM and 1000 nM (sheet 'Lestaurtinib' of Supplementary Table 1),run:Lestaurtinib_02407_R1,Plate:MR005
[10] = compound concentrations:100 nM and 1000 nM (sheet 'Lestaurtinib' of Supplementary Table 1),run:Lestaurtinib_02407_R2,Plate:MR005
[11] = compound concentrations:100 nM and 1000 nM (sheet 'Lestaurtinib' of Supplementary Table 1),run:Lestaurtinib_02407_R3,Plate:MR005
[12] = compound concentrations:100 nM and 1000 nM (sheet 'Lestaurtinib' of Supplementary Table 1),run:Lestaurtinib_02422_R2,Plate:MR006
[13] = compound concentrations:100 nM and 1000 nM (sheet 'Lestaurtinib' of Supplementary Table 1),run:Lestaurtinib_02437_R2,Plate:MR007
[14] = compound concentrations:100 nM and 1000 nM (sheet 'Lestaurtinib' of Supplementary Table 1),run:Lestaurtinib_02438_R1,Plate:MR008

Substance: Lestaurtinib
- potency estimated from few doses [1, 3]: 85.5 nM
- potency estimated from few doses [1, 4]: 53.3 nM
- potency estimated from few doses ([1]; compound concentrations:100 nM and 1000 nM (sheet 'Lestaurtinib' of Supplementary Table 1),run:Lestaurtinib_02364_R3,Plate:MR002): 69.8 nM
- potency estimated from few doses [1, 5]: 65.4 nM
- potency estimated from few doses [1, 6]: 78.3 nM
- potency estimated from few doses [1, 7]: 77.2 nM
- potency estimated from few doses ([1]; compound concentrations:100 nM and 1000 nM (sheet 'Lestaurtinib' of Supplementary Table 1),run:Lestaurtinib_02381_R1,Plate:MR004): 66.8 nM
- potency estimated from few doses [1, 8]: 45.5 nM
- potency estimated from few doses [1, 9]: 63.9 nM
- potency estimated from few doses [1, 10]: 53.3 nM
- potency estimated from few doses [1, 11]: 73.1 nM
- potency estimated from few doses [1, 12]: 18.9 nM
- potency estimated from few doses ([1]; compound concentrations:100 nM and 1000 nM (sheet 'Lestaurtinib' of Supplementary Table 1),run:Lestaurtinib_02422_R3,Plate:MR006): 72.2 nM
- potency estimated from few doses [1, 13]: 69.6 nM
- potency estimated from few doses [1, 14]: 74.4 nM
- potency estimated from few doses ([1]; compound concentrations:100 nM and 1000 nM (sheet 'Lestaurtinib' of Supplementary Table 1),run:Lestaurtinib_02438_R2,Plate:MR008): 72.4 nM
- potency estimated from few doses ([1]; compound concentrations:100 nM and 1000 nM (sheet 'Lestaurtinib' of Supplementary Table 1),run:Lestaurtinib_02443_R1,Plate:MR009): 59.8 nM
- potency estimated from few doses ([1]; compound concentrations:100 nM and 1000 nM (sheet 'Lestaurtinib' of Supplementary Table 1),run:Lestaurtinib_02443_R2,Plate:MR009): 72.4 nM
- potency estimated from few doses ([1]; compound concentrations:100 nM and 1000 nM (sheet 'Lestaurtinib' of Supplementary Table 1),run:Lestaurtinib_02473_R1,Plate:MR010): 56.2 nM
- potency estimated from few doses ([1]; compound concentrations:100 nM and 1000 nM (sheet 'Lestaurtinib' of Supplementary Table 1),run:Lestaurtinib_02473_R3,Plate:MR010): 40.1 nM
- potency estimated from few doses ([1]; compound concentrations:100 nM and 1000 nM (sheet 'Lestaurtinib' of Supplementary Table 1),run:Lestaurtinib_02482_R1,Plate:MR011): 62.4 nM
- potency estimated from few doses ([1]; compound concentrations:100 nM and 1000 nM (sheet 'Lestaurtinib' of Supplementary Table 1),run:Lestaurtinib_02482_R2,Plate:MR011): 81.9 nM
- potency estimated from few doses ([1]; compound concentrations:100 nM and 1000 nM (sheet 'Lestaurtinib' of Supplementary Table 1),run:Lestaurtinib_02482_R3,Plate:MR011): 69.5 nM
- potency estimated from few doses ([1]; compound concentrations:100 nM and 1000 nM (sheet 'Lestaurtinib' of Supplementary Table 1),run:Lestaurtinib_02487_R1,Plate:MR012): 45.5 nM
- potency estimated from few doses ([1]; compound concentrations:100 nM and 1000 nM (sheet 'Lestaurtinib' of Supplementary Table 1),run:Lestaurtinib_02487_R2,Plate:MR012): 64.8 nM
- potency estimated from few doses ([1]; compound concentrations:100 nM and 1000 nM (sheet 'Lestaurtinib' of Supplementary Table 1),run:Lestaurtinib_02487_R3,Plate:MR012): 70.8 nM
- potency estimated from few doses ([1]; compound concentrations:100 nM and 1000 nM (sheet 'Lestaurtinib' of Supplementary Table 1),run:Lestaurtinib_02496_R1,Plate:MR013): 93.7 nM
- potency estimated from few doses ([1]; compound concentrations:100 nM and 1000 nM (sheet 'Lestaurtinib' of Supplementary Table 1),run:Lestaurtinib_02496_R2,Plate:MR013): 80.9 nM
- potency estimated from few doses ([1]; compound concentrations:100 nM and 1000 nM (sheet 'Lestaurtinib' of Supplementary Table 1),run:Lestaurtinib_02566_R1,Plate:MR014): 85.4 nM
- potency estimated from few doses ([1]; compound concentrations:100 nM and 1000 nM (sheet 'Lestaurtinib' of Supplementary Table 1),run:Lestaurtinib_02566_R2,Plate:MR014): 74.9 nM
- potency estimated from few doses ([1]; compound concentrations:100 nM and 1000 nM (sheet 'Lestaurtinib' of Supplementary Table 1),run:Lestaurtinib_02572_R1,Plate:MR015): 46 nM
- potency estimated from few doses ([1]; compound concentrations:100 nM and 1000 nM (sheet 'Lestaurtinib' of Supplementary Table 1),run:Lestaurtinib_02572_R2,Plate:MR015): 79.8 nM
- potency estimated from few doses ([1]; compound concentrations:100 nM and 1000 nM (sheet 'Lestaurtinib' of Supplementary Table 1),run:Lestaurtinib_02572_R3,Plate:MR015): 95.8 nM
- potency estimated from few doses ([1]; compound concentrations:100 nM and 1000 nM (sheet 'Lestaurtinib' of Supplementary Table 1),run:Lestaurtinib_02577_R1,Plate:MR016): 58.2 nM
- potency estimated from few doses ([1]; compound concentrations:100 nM and 1000 nM (sheet 'Lestaurtinib' of Supplementary Table 1),run:Lestaurtinib_02577_R2,Plate:MR016): 52.8 nM
- potency estimated from few doses ([1]; compound concentrations:100 nM and 1000 nM (sheet 'Lestaurtinib' of Supplementary Table 1),run:Lestaurtinib_02577_R3,Plate:MR016): 59.6 nM
- potency estimated from few doses ([1]; compound concentrations:100 nM and 1000 nM (sheet 'Lestaurtinib' of Supplementary Table 1),run:Lestaurtinib_02584_R1,Plate:MR017): 83.9 nM
- potency estimated from few doses ([1]; compound concentrations:100 nM and 1000 nM (sheet 'Lestaurtinib' of Supplementary Table 1),run:Lestaurtinib_02584_R2,Plate:MR017): 61 nM
- potency estimated from few doses ([1]; compound concentrations:100 nM and 1000 nM (sheet 'Lestaurtinib' of Supplementary Table 1),run:Lestaurtinib_02584_R3,Plate:MR017): 88.2 nM
- potency estimated from few doses ([1]; compound concentrations:100 nM and 1000 nM (sheet 'Lestaurtinib' of Supplementary Table 1),run:Lestaurtinib_02601_R1,Plate:MR018): 68.7 nM
- potency estimated from few doses ([1]; compound concentrations:100 nM and 1000 nM (sheet 'Lestaurtinib' of Supplementary Table 1),run:Lestaurtinib_02601_R3,Plate:MR018): 47.3 nM
- potency estimated from few doses ([1]; compound concentrations:100 nM and 1000 nM (sheet 'Lestaurtinib' of Supplementary Table 1),run:Lestaurtinib_02606_R1,Plate:MR019): 69.9 nM
- potency estimated from few doses ([1]; compound concentrations:100 nM and 1000 nM (sheet 'Lestaurtinib' of Supplementary Table 1),run:Lestaurtinib_02606_R2,Plate:MR019): 73.7 nM
- potency estimated from few doses ([1]; compound concentrations:100 nM and 1000 nM (sheet 'Lestaurtinib' of Supplementary Table 1),run:Lestaurtinib_02624_R1,Plate:MR020): 52 nM
- potency estimated from few doses ([1]; compound concentrations:100 nM and 1000 nM (sheet 'Lestaurtinib' of Supplementary Table 1),run:Lestaurtinib_02624_R2,Plate:MR020): 66.6 nM
- potency estimated from few doses ([1]; compound concentrations:100 nM and 1000 nM (sheet 'Lestaurtinib' of Supplementary Table 1),run:Lestaurtinib_02624_R3,Plate:MR020): 69.8 nM
- potency estimated from few doses ([1]; compound concentrations:100 nM and 1000 nM (sheet 'Lestaurtinib' of Supplementary Table 1),run:Lestaurtinib_02724_R1,Plate:MR021): 69.4 nM
- potency estimated from few doses ([1]; compound concentrations:100 nM and 1000 nM (sheet 'Lestaurtinib' of Supplementary Table 1),run:Lestaurtinib_02741_R2,Plate:MR023): 113 nM
- potency estimated from few doses ([1]; compound concentrations:100 nM and 1000 nM (sheet 'Lestaurtinib' of Supplementary Table 1),run:Lestaurtinib_02741_R3,Plate:MR023): 89.7 nM
- potency estimated from few doses ([1]; compound concentrations:100 nM and 1000 nM (sheet 'Lestaurtinib' of Supplementary Table 1),run:Lestaurtinib_02748_R1,Plate:MR024): 64.3 nM
- potency estimated from few doses ([1]; compound concentrations:100 nM and 1000 nM (sheet 'Lestaurtinib' of Supplementary Table 1),run:Lestaurtinib_02748_R2,Plate:MR024): 53.8 nM
- potency estimated from few doses ([1]; compound concentrations:100 nM and 1000 nM (sheet 'Lestaurtinib' of Supplementary Table 1),run:Lestaurtinib_02748_R3,Plate:MR024): 68.7 nM
- potency estimated from few doses ([1]; compound concentrations:100 nM and 1000 nM (sheet 'Lestaurtinib' of Supplementary Table 1),run:Lestaurtinib_02752_R1,Plate:MR025): 98.6 nM
- potency estimated from few doses ([1]; compound concentrations:100 nM and 1000 nM (sheet 'Lestaurtinib' of Supplementary Table 1),run:Lestaurtinib_02765_R3,Plate:MR026): 84.5 nM
- potency estimated from few doses ([1]; compound concentrations:100 nM and 1000 nM (sheet 'Lestaurtinib' of Supplementary Table 1),run:Lestaurtinib_02766_R1,Plate:MR027): 55 nM
- potency estimated from few doses ([1]; compound concentrations:100 nM and 1000 nM (sheet 'Lestaurtinib' of Supplementary Table 1),run:Lestaurtinib_02768_R3,Plate:MR028): 80.1 nM
- potency estimated from few doses ([1]; compound concentrations:100 nM and 1000 nM (sheet 'Lestaurtinib' of Supplementary Table 1),run:Lestaurtinib_02795_R1,Plate:MR022): 81.4 nM
- potency estimated from few doses ([1]; compound concentrations:100 nM and 1000 nM (sheet 'Lestaurtinib' of Supplementary Table 1),run:Lestaurtinib_02795_R3,Plate:MR022): 154 nM
- potency estimated from few doses ([1]; compound concentrations:100 nM and 1000 nM (sheet 'Lestaurtinib' of Supplementary Table 1),run:Lestaurtinib_02802_R1,Plate:MR029): 67.9 nM
- potency estimated from few doses ([1]; compound concentrations:100 nM and 1000 nM (sheet 'Lestaurtinib' of Supplementary Table 1),run:Lestaurtinib_02802_R2,Plate:MR029): 50.7 nM
- potency estimated from few doses ([1]; compound concentrations:100 nM and 1000 nM (sheet 'Lestaurtinib' of Supplementary Table 1),run:Lestaurtinib_02896_R1,Plate:MR030): 73.7 nM
- potency estimated from few doses ([1]; compound concentrations:100 nM and 1000 nM (sheet 'Lestaurtinib' of Supplementary Table 1),run:Lestaurtinib_02896_R3,Plate:MR030): 71.3 nM
- potency estimated from few doses ([1]; compound concentrations:100 nM and 1000 nM (sheet 'Lestaurtinib' of Supplementary Table 1),run:Lestaurtinib_03172_R2,Plate:MR031): 56 nM
- potency estimated from few doses ([1]; compound concentrations:100 nM and 1000 nM (sheet 'Lestaurtinib' of Supplementary Table 1),run:Lestaurtinib_03172_R3,Plate:MR031): 66.8 nM
- potency estimated from few doses ([1]; compound concentrations:100 nM and 1000 nM (sheet 'Lestaurtinib' of Supplementary Table 1),run:Lestaurtinib_03252_R1,Plate:MR032): 96.3 nM
- potency estimated from few doses ([1]; compound concentrations:100 nM and 1000 nM (sheet 'Lestaurtinib' of Supplementary Table 1),run:Lestaurtinib_03260_R1,Plate:MR033): 73.1 nM
- potency estimated from few doses ([1]; compound concentrations:100 nM and 1000 nM (sheet 'Lestaurtinib' of Supplementary Table 1),run:Lestaurtinib_03260_R2,Plate:MR033): 77.8 nM
- potency estimated from few doses ([2]; compound concentrations:100 nM and 1000 nM (sheet 'Lestaurtinib' of Supplementary Table 1),run:Lestaurtinib_02339_R1,Plate:MR001): 20 nM
- potency estimated from few doses [2, 3]: 18 nM
- potency estimated from few doses [2, 4]: 18.4 nM
- potency estimated from few doses ([2]; compound concentrations:100 nM and 1000 nM (sheet 'Lestaurtinib' of Supplementary Table 1),run:Lestaurtinib_02364_R2,Plate:MR002): 21.3 nM
- potency estimated from few doses [2, 5]: 16.3 nM
- potency estimated from few doses [2, 6]: 18.4 nM
- potency estimated from few doses [2, 7]: 18.1 nM
- potency estimated from few doses [2, 8]: 17.5 nM
- potency estimated from few doses [2, 9]: 16.3 nM
- potency estimated from few doses [2, 10]: 18.3 nM
- potency estimated from few doses [2, 11]: 18.2 nM
- potency estimated from few doses ([2]; compound concentrations:100 nM and 1000 nM (sheet 'Lestaurtinib' of Supplementary Table 1),run:Lestaurtinib_02422_R1,Plate:MR006): 15.3 nM
- potency estimated from few doses [2, 12]: 7.4 nM
- potency estimated from few doses ([2]; compound concentrations:100 nM and 1000 nM (sheet 'Lestaurtinib' of Supplementary Table 1),run:Lestaurtinib_02437_R1,Plate:MR007): 20.9 nM
- potency estimated from few doses [2, 13]: 21.8 nM
- potency estimated from few doses ([2]; compound concentrations:100 nM and 1000 nM (sheet 'Lestaurtinib' of Supplementary Table 1),run:Lestaurtinib_02437_R3,Plate:MR007): 3.54 nM
- potency estimated from few doses [2, 14]: 15.4 nM

From publication PMC11062922 (Nature Chemical Biology, 2023)
